Most compounds without a hit are left out; they make up all but 3.9% or so of the library.
Platelet DG rel: platelet dense granule release activity | human platelet-rich plasma, SFLLRN dense granule ATP release, luminescence | inhibition, %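 (compounds screened at 7.5 µM in platelet-rich plasma)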 | hit rate 0.22% among 300,000 | AID 1663;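 active means mean replicate score, as percent of positive control, at or above 50; inconclusive means mean below 50 but at least one replicate at or above 50; inactive means mean and every replicate below 50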
PHOSPHO1 block: PHOSPHO1 (human) inhibition | inhibition, % at 13.3 µM | hit rate 1.1% among 290,000 | Q8TCT1 | AID 1565 | recombinant PHOSPHO1, absorbance phosphatase assay; in the data active means inhibition above about 60%
SKKanGAS inh: inhibitors of SKKanGAS S. pyogenes growth in kanamycin (SK-promoter or general growth effect); BacTiter-Glo, 6 h; inhibition, % at 7.5 µM; hit rate 1.3% among 300,000;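 active means mean replicate score, as percent of positive control median, at least 50; inconclusive means mean below 50 but one replicate at or above 50; inactive means mean and every replicate below 50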;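 further: strain carries kanamycin resistance gene driven by streptokinase promoter and grows in 40 µg/ml kanamycin; loss of luminescence reflects streptokinase promoter inhibition or plain growth inhibition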
Rtt109 HAT inh: inhibitors of Candida albicans Rtt109/Vps75 histone acetyltransferase | purified Rtt109/Vps75, ThioGlo CoA-SH fluorescence, 4 h | inhibition, % at 34.9 µM | hit rate 0.16% among 330,000 | AID 540336;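 active means inhibition of at least 50% in every replicate; inconclusive means best replicate reaches 50% inhibition but some replicates fall short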
Target sequence (Q5AAJ8 whole entry, looked up): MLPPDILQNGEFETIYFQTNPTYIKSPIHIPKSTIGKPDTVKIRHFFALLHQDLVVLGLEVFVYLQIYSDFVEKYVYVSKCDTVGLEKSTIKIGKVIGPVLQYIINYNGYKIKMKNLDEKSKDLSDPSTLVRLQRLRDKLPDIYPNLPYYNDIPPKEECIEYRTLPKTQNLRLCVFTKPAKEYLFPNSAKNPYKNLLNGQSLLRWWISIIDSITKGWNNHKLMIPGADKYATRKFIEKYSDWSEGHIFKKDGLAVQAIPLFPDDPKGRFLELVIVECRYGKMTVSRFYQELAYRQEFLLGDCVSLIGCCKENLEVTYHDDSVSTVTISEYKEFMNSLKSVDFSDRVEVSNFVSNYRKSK
TPT1 inh: blocks Candida albicans tRNA 2'-phosphotransferase; recombinant caTPT1, FP RNA substrate dephosphorylation; inhibition, % at 5 µM; hit rate 0.81% among 300,000; AID 1962;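 active means inhibition above the mean of all tested compounds plus 3 SD, set per screening campaign, cut at about 24% in these data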
WT yeast gro inh: growth inhibition of WT yeast, mitochondrial fusion screen; mitochondrial fusion phenotypic screen, WT strain; inhibition, % at 10 µM; hit rate 2.1% among 190,000; AID 1362; in the data active means inhibition above about 58%; tested in S. cerevisiae
caTPT1 confirm: confirmation of Candida albicans TPT1 inhibitors. shares compounds with TPT1 inh. inhibition, % at 5 µM. recombinant caTPT1, fluorescence polarization, RNase T1 coupled. hit rate 74% among 2,400;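 active means inhibition above the primary screen limit, the mean inhibition of all tested compounds plus 3 SD, cut at about 25% in these data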
RNase T1 inh: counter-screen for TPT1 inhibitors: inhibitors of Aspergillus oryzae RNase T1 | shares compounds with TPT1 inh | RNase T1 cleavage, fluorescence polarization, 1536-well | inhibition, % at 5 µM | hit rate 83% among 2,400 | AID 2153;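 active means inhibition above the solvent-only control well mean plus 3 SD, limit set per screening run, cut at about 23% in these data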;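 further: inhibitors block cleavage so intact labeled substrate keeps polarization high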
Target sequence (P00651 whole entry, looked up): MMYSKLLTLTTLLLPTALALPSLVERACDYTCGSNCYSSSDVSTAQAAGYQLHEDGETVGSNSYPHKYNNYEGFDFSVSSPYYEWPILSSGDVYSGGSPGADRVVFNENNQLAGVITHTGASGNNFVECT
Numbers stand for hits.

COC(=O)C1=Nc2ccccc2/C1=C\c1c(O)n(-c2ccc(OC)cc2)c(=O)[nH]c1=O was read as Platelet DG rel inactive, PHOSPHO1 block inactive, SKKanGAS inh inactive, Rtt109 HAT inh inactive, TPT1 inh inactive and WT yeast gro inh inactive.
For COc1cccc(C2(O)CCN(Cc3ccncc3)CC2)c1 the results were Platelet DG rel inactive, PHOSPHO1 block inactive, SKKanGAS inh inactive, Rtt109 HAT inh inactive, TPT1 inh inactive and WT yeast gro inh inactive.
For c1ccc2c3c(ccc2c1)OCC1CONC31 (stereo unspecified) the results were Platelet DG rel inactive, PHOSPHO1 block inactive, SKKanGAS inh inactive, TPT1 inh inactive and WT yeast gro inh inactive.
Screening CCc1ccc(N2C(=O)NC(=O)/C(=C/c3cccn3CCOc3ccc(C)cc3)C2=O)cc1 returned Platelet DG rel inactive, PHOSPHO1 block inactive, SKKanGAS inh inactive, Rtt109 HAT inh inactive, TPT1 inh inactive and WT yeast gro inh inactive.
For CN1C(=O)/C(=C\N2CCc3ccccc32)C(=O)NC1=S the results were Platelet DG rel inactive, PHOSPHO1 block inactive, SKKanGAS inh inactive, Rtt109 HAT inh inactive, TPT1 inh inactive and WT yeast gro inh inactive.
`CCN(CC)c1ccc(/C=C2\C(=O)NC(=S)N(C)C2=O)o1` gave Platelet DG rel inactive, PHOSPHO1 block inactive, SKKanGAS inh inactive, Rtt109 HAT inh inactive, TPT1 inh 123, caTPT1 confirm 135 and RNase T1 inh 135.
Screening CN(C)C=C1C(=O)N(C2CCCCC2)C(=O)N(C2CCCCC2)C1=O returned Platelet DG rel inactive, PHOSPHO1 block inactive, SKKanGAS inh inactive, Rtt109 HAT inh inactive, TPT1 inh 29, WT yeast gro inh inactive, caTPT1 confirm 43 and RNase T1 inh 58.
Screening COc1ccc(-n2c(O)c(/C(C)=N/Nc3ccccc3)c(=O)[nH]c2=O)cc1 returned Platelet DG rel inactive, PHOSPHO1 block inactive, SKKanGAS inh inactive, Rtt109 HAT inh inactive and TPT1 inh inactive.
CC1CN1P1(=O)OCC(C)([N+](=O)[O-])CO1 (stereo unspecified) was read as Rtt109 HAT inh inactive.
CC1=NCCc2c1[nH]c1cc(O)ccc21 was read as Rtt109 HAT inh inactive and TPT1 inh inactive.
Screening COc1ccc(N2C(=O)/C(=C/c3ccc(N(C)C)o3)C(=O)NC2=S)cc1 returned Platelet DG rel inactive, PHOSPHO1 block inactive, SKKanGAS inh inactive, Rtt109 HAT inh inactive, TPT1 inh 134, caTPT1 confirm 142 and RNase T1 inh 138.
For COc1ccc2c3c([nH]c2c1)C(C)=NCC3 the results were Platelet DG rel inactive, PHOSPHO1 block inactive, SKKanGAS inh inactive, Rtt109 HAT inh inactive, TPT1 inh 44, WT yeast gro inh inactive, caTPT1 confirm inactive and RNase T1 inh 31.
`Cc1ccc(N2C(=O)NC(=O)/C(=C\c3ccc([N+](=O)[O-])o3)C2=O)cc1` gave Platelet DG rel inactive, PHOSPHO1 block inactive, SKKanGAS inh inactive, TPT1 inh 29, WT yeast gro inh inactive, caTPT1 confirm 50 and RNase T1 inh inactive.
Screening COc1cc2c(cc1OC)C(C(=O)NC(C)C)C1CCCCN1C2=O (stereo unspecified) returned Platelet DG rel inactive, PHOSPHO1 block inactive, SKKanGAS inh inactive, Rtt109 HAT inh inactive and TPT1 inh inactive.
`Cn1cc(C(=O)NCc2ccccc2)c2ccccc21` gave Platelet DG rel inactive, PHOSPHO1 block inactive, SKKanGAS inh inactive, Rtt109 HAT inh inactive, TPT1 inh 39, WT yeast gro inh inactive, caTPT1 confirm inactive and RNase T1 inh inactive.
`CCCCn1c(=O)c(C=Nc2cccnc2Cl)c(O)n(CCCCl)c1=O` gave Platelet DG rel inactive, PHOSPHO1 block inactive, SKKanGAS inh inactive, Rtt109 HAT inh inactive, TPT1 inh 30, WT yeast gro inh inactive, caTPT1 confirm inactive and RNase T1 inh inactive.
For C=CCn1c(O)c(/C=C/C=Nc2ccccc2)c(=O)[nH]c1=O the results were Platelet DG rel inactive, PHOSPHO1 block inactive, SKKanGAS inh inactive, Rtt109 HAT inh inactive, TPT1 inh 84, WT yeast gro inh inactive, caTPT1 confirm 107 and RNase T1 inh 129.
COc1ccc2[nH]cc(CCN=C(N)N)c2c1 was read as Platelet DG rel inactive, PHOSPHO1 block inactive, SKKanGAS inh inactive, Rtt109 HAT inh inactive, TPT1 inh inactive and WT yeast gro inh inactive.
For Cc1c2cnn(CC(=O)N3CCC4(CC3)OCCO4)c(=O)c2c(C)n1Cc1cccc(Cl)c1 the results were Platelet DG rel inactive, PHOSPHO1 block inactive, SKKanGAS inh inactive, Rtt109 HAT inh inactive and TPT1 inh inactive.
CCN1C(=O)/C(=C/c2ccc(N(CC)CC)cc2OC)C(=O)NC1=S was read as Platelet DG rel inactive, PHOSPHO1 block inactive, SKKanGAS inh inactive, TPT1 inh 44, WT yeast gro inh inactive, caTPT1 confirm 95 and RNase T1 inh 101.
For CN1C(=O)N(C)C(=O)C2(Cc3cc(NC(=O)c4ccc(F)cc4)ccc3N3CCCC32)C1=O (stereo unspecified) the results were Platelet DG rel inactive, PHOSPHO1 block inactive, SKKanGAS inh inactive, Rtt109 HAT inh inactive, TPT1 inh 30, caTPT1 confirm inactive and RNase T1 inh 37.
Screening NC(Cc1nc2ccccc2[nH]1)c1ccc(Cl)cc1 (stereo unspecified) returned Platelet DG rel inactive, PHOSPHO1 block inactive, SKKanGAS inh inactive, Rtt109 HAT inh inactive and TPT1 inh inactive.
COC(=O)C1=Nc2ccccc2/C1=C\c1c(O)n(-c2ccc(Br)cc2)c(=O)[nH]c1=O was read as PHOSPHO1 block inactive, Rtt109 HAT inh inactive, TPT1 inh 27, WT yeast gro inh inactive, caTPT1 confirm 33 and RNase T1 inh 44.
COc1cccc(N2C(=O)/C(=C/c3ccc(C)o3)C(=O)NC2=S)c1 was read as Platelet DG rel inactive, PHOSPHO1 block inactive, SKKanGAS inh inactive, Rtt109 HAT inh inactive, TPT1 inh 35, caTPT1 confirm 35 and RNase T1 inh 44.
COc1ccc2[nH]cc(C3=CCNCC3)c2c1 was read as Platelet DG rel inactive, SKKanGAS inh inactive, TPT1 inh 52, caTPT1 confirm 61 and RNase T1 inh 72.
O=c1[nH]c(=O)n(C2CCCCCC2)c(O)c1C=NC1CCN(Cc2ccccc2)CC1 was read as Platelet DG rel inactive, PHOSPHO1 block inactive, SKKanGAS inh inactive, Rtt109 HAT inh inactive, TPT1 inh inactive and WT yeast gro inh inactive.
NS(=O)(=O)c1nc[nH]c1[N+](=O)[O-] was read as Rtt109 HAT inh inactive.
Screening COc1ccc2c3c1OC1C(=O)CC[C@@]4(O)[C@@H](C2)N(CC2CC2)CC[C@]314 (stereo partly specified) returned Rtt109 HAT inh inactive.
